# Assay results reported in PubChem BioAssay (NCATS).
# Results filed as inconclusive are left out. A call without a number means that no potency is given here. Values without a mark were called inactive. Activity calls are given as the source filed them. Unless noted, the call rests on the fitted dose curve.
# Experiments:
# [1] = qHTS to identify inhibitors of the type 1 interferon - major histocompatibility complex class I in skeletal muscle: primary screen against the NCATS Pharmaceutical Collection (AID 1347407; active means well fitted curve in the direction sought with a large enough effect; an effect the other way counts as inactive or inconclusive;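 further: luminescence of HiBiT knocked into endogenous HLA-B as interferon-induced MHC class I level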)
# Summary of the method: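 Cells were seeded with 4 ng/ml IFN-beta, incubated 1 h, then dosed with compounds over eight 1:5 steps up to 46 uM final. After 24 h at 37 C, HiBiT lytic reagent was added and luminescence read after 10 min lysis in the dark.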
# [2] = molecular target: Protein phosphatase 1D (Homo sapiens) (UniProt O15297); experiment: RapidFire Mass Spectrometry qHTS Assay for Modulators of WT P53-Induced Phosphatase 1 (WIP1) (AID 1347424; active means well fitted curve in the direction sought with a large enough effect; an effect the other way counts as inactive or inconclusive; further: series mostly up to about 63 µM)
# Summary of the method: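 RapidFire MS readout of dephosphorylated VEPPL-S-QETFS product, with 1 uM isotope-labelled peptide standard. Reaction: 10 nM WIP1, 2 uM phosphopeptide substrate, 5 min, room temperature, after 1 h compound preincubation; stopped with 0.5% formic acid.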
# [3] = molecular target: Protein phosphatase 1D (Homo sapiens) (UniProt O15297); experiment: Rhodamine-PBP qHTS Assay for Modulators of WT P53-Induced Phosphatase 1 (WIP1) (AID 1347425; active means well fitted curve in the direction sought with a large enough effect; an effect the other way counts as inactive or inconclusive)
# Summary of the method: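 5 nM WIP1 + 10 uM Rh-PBP, 50 mM Tris pH 7.5, 30 mM MgCl2, 1 mM TCEP, 0.1 mM EGTA, BSA; cpds pinned, 1 hr RT; + 10 uM phosphopeptide; fluorescence 1-min reads x 11 min; delta = f1 - f0.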
# [4] = Primary qHTS for inhibitors of SARS-S pseudo-typed particle cell entry (AID 1479145); further: nearly all actives have a fitted effect of over 45% in size
# [5] = Primary qHTS for Huh7 cytotoxicity: counterscreen for inhibitors of MERS-S pseudotyped particle cell entry (AID 1479147)
# [6] = Primary qHTS for inhibitors of MERS-S pseudo-typed particle cell entry (AID 1479149); further: nearly all actives have a fitted effect of over 60% in size
# [7] = Primary qHTS for Vero E6 cytotoxicity: counterscreen for inhibitors of SARS-S pseudo-typed particle cell entry (AID 1479150); further: potency means the concentration at half of the fitted maximal effect
# Protein phosphatase 1D (Homo sapiens), sequence (O15297 whole entry, looked up): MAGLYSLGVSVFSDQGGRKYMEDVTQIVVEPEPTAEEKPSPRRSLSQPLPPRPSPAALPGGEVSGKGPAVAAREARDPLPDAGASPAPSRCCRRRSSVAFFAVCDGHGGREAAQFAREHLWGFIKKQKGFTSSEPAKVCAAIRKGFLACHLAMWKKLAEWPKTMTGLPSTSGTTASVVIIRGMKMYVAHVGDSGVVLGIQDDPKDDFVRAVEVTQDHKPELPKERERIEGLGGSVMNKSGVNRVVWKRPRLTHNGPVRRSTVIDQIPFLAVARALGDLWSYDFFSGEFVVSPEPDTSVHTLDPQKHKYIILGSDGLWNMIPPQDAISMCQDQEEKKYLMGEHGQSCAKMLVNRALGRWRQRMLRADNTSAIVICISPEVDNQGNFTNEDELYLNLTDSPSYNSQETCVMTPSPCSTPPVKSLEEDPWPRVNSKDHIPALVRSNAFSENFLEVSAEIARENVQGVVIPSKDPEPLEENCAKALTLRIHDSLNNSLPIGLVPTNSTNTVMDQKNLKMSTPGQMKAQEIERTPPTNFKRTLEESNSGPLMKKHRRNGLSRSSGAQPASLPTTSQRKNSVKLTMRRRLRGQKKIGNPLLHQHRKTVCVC
smiles,measurement,setting,value
CCOC(=O)C1(c2ccccc2)CCN(CCc2ccc(N)cc2)CC1,Potency,[1],inactive
same,Potency,[2],inactive
same,outcome,[3],inactive
same,Potency,[4],inactive
same,Potency,[5],inactive
same,Potency,[6],inactive
same,Potency,[7],inactive
COP(=O)(OC)OC=C(Cl)Cl,Potency,[1],inactive
same,Potency,[2],inactive
same,outcome,[3],inactive
same,Potency,[4],inactive
same,Potency,[5],inactive
same,Potency,[6],inactive
same,Potency,[7],inactive
OC(c1ccccc1)(c1ccccc1)C1CCNCC1,Potency,[1],inactive
same,Potency,[2],inactive
same,outcome,[3],inactive
CC1COC2(c3ccccc3Cl)c3cc(Cl)ccc3NC(=O)CN12 (configuration not stated),Potency,[1],inactive
same,Potency,[2],inactive
same,outcome,[3],inactive
same,Potency,[4],inactive
same,Potency,[5],inactive
same,Potency,[6],inactive
same,Potency,[7],inactive
CCCCCCCCC(=O)NCc1ccc(O)c(OC)c1,Potency,[1],inactive
same,Potency,[2],inactive
same,outcome,[3],inactive
same,Potency,[4],inactive
same,Potency,[5],inactive
same,Potency,[6],inactive
same,Potency,[7],inactive
COP(=O)(OC)C(O)C(Cl)(Cl)Cl (configuration not stated),Potency,[1],inactive
same,Potency,[2],inactive
same,outcome,[3],inactive
same,Potency,[4],inactive
same,Potency,[5],inactive
same,Potency,[6],inactive
same,Potency,[7],inactive
CCC(C(=O)OCCN1CCOC(c2ccccc2)C1C)c1ccccc1 (configuration not stated),Potency,[4],inactive
same,Potency,[5],inactive
same,Potency,[6],inactive
same,Potency,[7],inactive
CCCc1ncc(C[n+]2ccccc2C)c(N)n1,Potency,[4],inactive
same,Potency,[5],inactive
same,Potency,[6],inactive
same,Potency,[7],inactive
COCc1c(C(C)C)nc(C(C)C)c(/C=C/[C@@H](O)C[C@@H](O)CC(=O)O)c1-c1ccc(F)cc1,Potency,[4],inactive
same,Potency,[5],inactive
same,Potency,[6],inactive
same,Potency,[7],0.708 µM (active)
CCOC(=O)OC(C)OC(=O)[C@@H]1N2C(=O)[C@@H](NC(=O)[C@H](N)c3ccccc3)[C@H]2SC1(C)C (some centres not stated),Potency,[4],inactive
same,Potency,[5],inactive
same,Potency,[6],inactive
same,Potency,[7],inactive
OC[C@H]1O[C@@H](O[C@@H]2[C@@H](CO)O[C@](O)(CO)[C@H]2O)[C@H](O)[C@@H](O)[C@H]1O,Potency,[4],inactive
same,Potency,[5],inactive
same,Potency,[6],inactive
same,Potency,[7],inactive
CN1CCCN=C1/C=C/c1cccs1,Potency,[4],inactive
same,Potency,[5],inactive
same,Potency,[6],inactive
same,Potency,[7],inactive
CCNC(=O)NCCCOc1cccc(CN2CCCCC2)c1,Potency,[4],inactive
same,Potency,[5],inactive
same,Potency,[6],inactive
same,Potency,[7],inactive
CCCCCC1Nc2cc(C(F)(F)F)c(S(N)(=O)=O)cc2S(=O)(=O)N1 (configuration not stated),Potency,[4],inactive
same,Potency,[5],inactive
same,Potency,[6],inactive
same,Potency,[7],inactive
CCC(=O)Oc1ccc2c(c1)CC[C@@H]1[C@@H]2CC[C@@]2(C)[C@H]1C[C@@H](OC(=O)CC)[C@@H]2OC(=O)CC,Potency,[4],inactive
same,Potency,[5],inactive
same,Potency,[6],inactive
same,Potency,[7],inactive
CC(=O)N(CC(O)CN(C(C)=O)c1c(I)c(C(=O)NCC(O)CO)c(I)c(C(=O)NCC(O)CO)c1I)c1c(I)c(C(=O)NCC(O)CO)c(I)c(C(=O)NCC(O)CO)c1I (configuration not stated),Potency,[4],inactive
same,Potency,[5],inactive
same,Potency,[6],inactive
same,Potency,[7],inactive
CC(C(O)c1ccc(O)cc1)N1CCC(Cc2ccccc2)CC1 (configuration not stated),Potency,[4],inactive
same,Potency,[5],inactive
same,Potency,[6],inactive
same,Potency,[7],inactive
COc1cccc(N(C)C(=S)Oc2ccc3c(c2)CCCC3)n1,Potency,[4],inactive
same,Potency,[5],inactive
same,Potency,[6],inactive
same,Potency,[7],inactive
Cc1ccc(C(C)OC(=O)C2(C)CCC(C(=O)O)C2(C)C)cc1 (configuration not stated),Potency,[4],inactive
same,Potency,[5],inactive
same,Potency,[6],inactive
same,Potency,[7],inactive
Cc1[nH]c(=O)c(C#N)cc1-c1ccc2nccn2c1,Potency,[4],inactive
same,Potency,[5],inactive
same,Potency,[6],inactive
same,Potency,[7],inactive
Cc1cccc(CN2CCN(C(c3ccccc3)c3ccc(Cl)cc3)CC2)c1 (configuration not stated),Potency,[4],inactive
same,Potency,[5],inactive
same,Potency,[6],inactive
same,Potency,[7],inactive
NS(=O)(=O)c1ccc(N2CCCCS2(=O)=O)cc1,Potency,[4],inactive
same,Potency,[5],inactive
same,Potency,[6],inactive
same,Potency,[7],inactive
CCC(=O)c1ccc(O)cc1,Potency,[4],inactive
same,Potency,[5],inactive
same,Potency,[6],inactive
same,Potency,[7],inactive
Cc1cccc(N(C)C(=S)Oc2ccc3ccccc3c2)c1,Potency,[4],inactive
same,Potency,[5],inactive
same,Potency,[6],inactive
same,Potency,[7],inactive
CCN(CC)C(=O)N1CCN(C)CC1,Potency,[4],inactive
same,Potency,[5],inactive
same,Potency,[6],inactive
same,Potency,[7],inactive
CCCOc1ccc2nc(NC(=O)OC)[nH]c2c1,Potency,[4],inactive
same,Potency,[5],inactive
same,Potency,[6],inactive
same,Potency,[7],inactive
CN(C)C(=O)Oc1cccc([N+](C)(C)C)c1,Potency,[4],inactive
same,Potency,[5],inactive
same,Potency,[6],inactive
same,Potency,[7],inactive
CNC(=O)c1c(I)c(NC(=O)CCCCC(=O)Nc2c(I)c(C(=O)O)c(I)c(C(=O)NC)c2I)c(I)c(C(=O)O)c1I,Potency,[4],inactive
same,Potency,[5],inactive
same,Potency,[6],inactive
same,Potency,[7],inactive
CN1CCCN=C1COC(=O)C(O)(c1ccccc1)C1CCCCC1 (configuration not stated),Potency,[4],inactive
same,Potency,[5],inactive
same,Potency,[6],inactive
same,Potency,[7],inactive
Brc1c(NC2=NCCN2)ccc2nccnc12,Potency,[4],inactive
same,Potency,[5],inactive
same,Potency,[6],inactive
same,Potency,[7],inactive
CCN(CC)CC(=O)Nc1c(C)cccc1C,Potency,[4],inactive
same,Potency,[5],inactive
same,Potency,[6],inactive
same,Potency,[7],inactive
C[C@H]1NCc2cc(-c3ccc4c(=O)c(C(=O)O)cn(C5CC5)c4c3OC(F)F)ccc21,Potency,[4],inactive
same,Potency,[5],inactive
same,Potency,[6],inactive
same,Potency,[7],inactive
CC1=C(CC(=O)O)c2cc(F)ccc2/C1=C\c1ccc(S(C)=O)cc1 (configuration not stated),Potency,[4],inactive
same,Potency,[5],inactive
same,Potency,[6],inactive
same,Potency,[7],inactive
Oc1ccc(C(O)CNCCCCCCNCC(O)c2ccc(O)c(O)c2)cc1O (configuration not stated),Potency,[4],inactive
same,Potency,[5],inactive
same,Potency,[6],inactive
same,Potency,[7],inactive
O=C(O)c1ccc(OCCCOc2ccc(C(=O)O)cc2)cc1,Potency,[4],inactive
same,Potency,[5],inactive
same,Potency,[6],inactive
same,Potency,[7],inactive
CC1(C)[C@@H](OC(=O)CCC(=O)O)CC[C@]2(C)[C@H]3C(=O)C=C4[C@@H]5C[C@@](C)(C(=O)O)CC[C@]5(C)CC[C@@]4(C)[C@]3(C)CC[C@@H]12,Potency,[4],inactive
same,Potency,[5],inactive
same,Potency,[6],inactive
same,Potency,[7],inactive
N[C@@H](CSSC[C@H](N)C(=O)O)C(=O)O,outcome,[4],inactive [at 0.573 µM]
same,"activity change, negative = cytotoxicity",[5],2.73% [at 0.573 µM]
same,outcome,[6],inactive [at 0.573 µM]
same,"activity change, negative = cytotoxicity",[7],4.84% [at 0.573 µM]
N#Cc1cc(NC(=O)C(=O)O)c(Cl)c(NC(=O)C(=O)O)c1,Potency,[4],inactive
same,Potency,[5],inactive
same,Potency,[6],inactive
same,Potency,[7],inactive
C/C(=C(\CCOP(=O)(O)O)SC(=O)c1ccccc1)N(C=O)Cc1cnc(C)nc1N,outcome,[4],inactive [at 5.34 µM]
same,outcome,[5],inactive [at 5.34 µM]
same,outcome,[6],inactive [at 5.34 µM]
same,outcome,[7],inactive [at 5.34 µM]
CCOCC(O)COc1ccc(NC(=O)CC[S+](C)C)cc1 (configuration not stated),Potency,[4],inactive
same,Potency,[5],inactive
same,Potency,[6],inactive
same,Potency,[7],inactive
CCOC(=O)c1ccc(C#Cc2ccc3c(c2)C(C)(C)CCS3)nc1,Potency,[4],inactive
same,Potency,[5],inactive
same,Potency,[6],inactive
same,Potency,[7],inactive
CC(=O)Oc1ccc(C(=C2CCCCC2)c2ccc(OC(C)=O)cc2)cc1,Potency,[4],inactive
same,Potency,[5],inactive
same,Potency,[6],inactive
same,Potency,[7],inactive
Oc1cccc(-c2c3nc(c(-c4cccc(O)c4)c4ccc([nH]4)c(-c4cccc(O)c4)c4nc(c(-c5cccc(O)c5)c5ccc2[nH]5)CC4)C=C3)c1,Potency,[4],inactive
same,Potency,[5],inactive
same,Potency,[6],inactive
same,Potency,[7],inactive
NCCc1cnc[nH]1,Potency,[4],inactive
same,Potency,[5],inactive
same,Potency,[6],inactive
same,Potency,[7],inactive
C/C=C/c1ccc(O)c(OC)c1,Potency,[4],inactive
same,Potency,[5],inactive
same,Potency,[6],inactive
same,Potency,[7],inactive
CC1(C)O[C@@H]2C[C@H]3[C@@H]4C[C@H](F)C5=CC(=O)CC[C@]5(C)[C@H]4[C@@H](O)C[C@]3(C)[C@]2(C(=O)CO)O1,Potency,[4],inactive
same,Potency,[5],inactive
same,Potency,[6],inactive
same,Potency,[7],inactive
CC(=O)OC[C@H]1O[C@@](COC(C)=O)(O[C@H]2O[C@H](COC(C)=O)[C@@H](OC(C)=O)[C@H](OC(C)=O)[C@H]2OC(C)=O)[C@@H](OC(C)=O)[C@@H]1OC(C)=O,Potency,[4],inactive
same,Potency,[5],inactive
same,Potency,[6],inactive
same,Potency,[7],inactive
